According to PubChem BioAssay AID1626 (SRMLSC, 2009):
Out of some 220,000 compounds screened, about 2,000 (0.91%) were called active. Inconclusive results (about 2%) are left out. Only a sample is shown. Potency and affinity values are given separately. Unmarked numbers belong to inactive results. Cut-off read from the data, not from the text of the source: inconclusive = inhibition above about 80% without an active follow-up result; inactive = below that; test concentration not stated here.

Experiment: M. tuberculosis H37Rv growth inhibitors, H37Rv strain (AID 1626);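 note: bacteria incubated seven days before Alamar blue readout; 0% = bacteria only wells and 100% = bacteria with antibiotic wells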
Details: active compounds read high, concentration not given here
Work on `COc1ccc(NC(=O)N/C=C/c2ccccc2)cc1` yielded an inhibition of -0.86%.
Molecule `COc1cc(C(C[N+](=O)[O-])c2c(N)n(C)c(=O)n(C)c2=O)ccc1O` (stereo not given) has an inhibition of 1.8%.
`COc1ccccc1C(C[N+](=O)[O-])c1c(N)n(C)c(=O)n(C)c1=O` (stereo not given) showed an inhibition of 40.8%.
For `CCCOc1cccc(C2C(C(=O)c3ccco3)=C(O)C(=O)N2CCN(CC)CC)c1` (stereo not given), the inhibition was -7.15%.
In the case of `CC(C(=O)N1CCCC1)N1CCN(c2ccccc2O)CC1` (stereo not given), the inhibition is reported as -5.08%.
Work on `C/C(O)=C(\N=Nc1cc(C)ccc1O)C(N)=O` yielded an inhibition of 0.25%.
For `Cc1ccc(Cn2ccc(NC(=O)c3cc(C4CC4)on3)n2)cc1`, the inhibition was -5.45%.
Work on `COc1ccc(Cn2c(C(C)C)nc3sc4ccccc4c(=O)c3c2=O)cc1` yielded an inhibition of 17.7%.
For `CCc1nc2sc3ccccc3c(=O)c2c(=O)n1CCOC`, the inhibition was -3.87%.
For `O=C(COc1ccccc1Br)Nc1ccccc1C(F)(F)F`, the inhibition was 1.69%.
With `COc1ccc2[nH]c3c(NCCC4=CCCCC4)ncnc3c2c1` the inhibition was 50.8%.
For `O=c1c2[nH]c3ccccc3c2ncn1CCC1=CCCCC1`, the inhibition was -3.83%.
For `CCNC(=S)NNC(=S)NCc1ccccc1`, the inhibition was -6.54%.
For `CCCNc1ccc(C(=O)OCC)cc1[N+](=O)[O-]`, the inhibition was -2.78%.
Molecule `CCOC(=O)c1ccc(NC(C)=O)c([N+](=O)[O-])c1` has an inhibition of -0.43%.
For `COc1cc(S(N)(=O)=O)c(OC)cc1N`, the inhibition was -5.42%.
`COC(=O)CCn1nc(-c2ccc(Cl)cc2)c2ccccc2c1=O` showed an inhibition of 0.44%.
Molecule `CCCNC(=O)C1CCN(S(=O)(=O)c2cccc3nonc23)CC1` has an inhibition of 3.34%.
`O=C(NCc1cccs1)C(=O)NCC(c1ccco1)N1CCN(c2ccccc2F)CC1` (stereo not given) gave an inhibition of 4.89%.
Work on `C[C@@H](C(=O)Nc1nc(-c2ccccn2)cs1)N1C(=O)C2CCCCC2C1=O` (stereo not given in full) yielded an inhibition of 1.46%.
Work on `Cc1csc(NC(=O)C2CCCC2)n1` yielded an inhibition of -11.7%.
`O=C(/C=C\c1ccco1)Nc1nc(-c2ccccc2)cs1` showed an inhibition of 9.29%.
`CC1CC1C(=O)Nc1nc(-c2ccc(Cl)s2)cs1` (stereo not given) gave an inhibition of 9.3%.
Work on `CC(=O)Nc1ccc(C(=O)Nc2nc(-c3ccccn3)cs2)cc1` yielded an inhibition of 0.25%.
Work on `CC1CC1C(=O)Nc1nc(-c2ccccc2)cs1` (stereo not given) yielded an inhibition of -12.6%.
With `Cc1ccnc2nc(C(=O)Nc3nc(-c4ccccn4)cs3)nn12` the inhibition was -1.5%.
In the case of `O=C(/C=C/c1ccco1)Nc1nc(-c2ccccc2)cs1`, the inhibition is reported as 9.68%.
In the case of `O=C(NCc1ccc(F)cc1)C1CCCN(S(=O)(=O)c2cccc3nsnc23)C1` (stereo not given), the inhibition is reported as -3.19%.
`NC1=NC(=O)C(Cc2cc(Cl)ccc2Cl)S1` (stereo not given) showed an inhibition of -5.29%.
`CCOC(=O)C1(C)NC(c2ccc(OC)c(OC)c2)C2C(=O)N(CC)C(=O)C21` (stereo not given) showed an inhibition of -0.15%.
Work on `O=C(O)c1ccc(S(=O)(=O)c2ccc(Sc3ccc(C(=O)O)c(C(=O)O)c3)cc2)cc1` yielded an inhibition of -20.9%.
`CCOC(=O)COc1ccc(S(=O)(=O)NCc2ccco2)cc1` gave an inhibition of 10.1%.
Work on `Cc1cc(C(=O)N2CCOCC2)c(C)o1` yielded an inhibition of -4.61%.
With `COCCOc1ccc(C(F)(F)F)cc1NC(=O)c1ccc(C)cc1` the inhibition was 2.93%.
With `CCN1C(=O)CC(c2ccco2)Sc2ccccc21` (stereo not given) the inhibition was 4.45%.
`O=P(O)(O)C12CC3CC(CC(C3)C1)C2` gave an inhibition of 1.57%.
In the case of `O=C(/C=C/c1cccc([N+](=O)[O-])c1)NCCSCc1ccc(Cl)cc1`, the inhibition is reported as 11.2%.
`CC(C)(C)c1cc(C(=O)NCC(=O)OCC(=O)c2cccc([N+](=O)[O-])c2)cc(C(C)(C)C)c1` showed an inhibition of -4.29%.
`Cc1cccc([N+](=O)[O-])c1NC(=O)CN(Cc1ccccc1)Cc1ccccc1` gave an inhibition of -0.69%.
Work on `CN(CCc1ccccn1)c1ncnc2[nH]ncc12` yielded an inhibition of 2.15%.
Work on `COc1cccc2sc(NN)nc12` yielded an inhibition of 7.32%.
With `CC(=O)Nc1ccc(-c2csc(NC(=O)C3CC(=O)N(c4ccc5c(c4)OCCO5)C3)n2)cc1` (stereo not given) the inhibition was -1.99%.
For `O=C(Nc1nccs1)c1cc(Cl)ccc1[N+](=O)[O-]`, the inhibition was 3.23%.
For `O=C(Nc1nc(-c2cc(Cl)sc2Cl)cs1)c1ccc(Br)s1`, the inhibition was 1.52%.
`O=C(NCc1ccccn1)c1ccc(Br)s1` showed an inhibition of -0.44%.
`Cc1csc(NC(=O)c2ccc(Cl)cc2[N+](=O)[O-])n1` gave an inhibition of -4.05%.
With `COc1cccc2sc(Nc3nc(-c4ccncc4)cs3)nc12` the inhibition was 1.36%.
For `COc1ccc(-c2csc(NC(=O)C3CC(=O)N(c4ccc5c(c4)OCCO5)C3)n2)cc1` (stereo not given), the inhibition was 28%.
`Cc1ccc(C(=O)Nc2nc(-c3cc(Cl)sc3Cl)cs2)cc1` gave an inhibition of 3.4%.
For `COc1ccccc1C(=O)Nc1c(C)cc(Br)cc1C`, the inhibition was 21.1%.
`CCCN1C(=O)C(O)(CC(=O)c2cccc(OC)c2)c2ccccc21` (stereo not given) showed an inhibition of -1.3%.
With `O=C(O)c1ccc(N2C(=O)CC(SC(=NCc3ccc4c(c3)OCO4)Nc3ccccc3)C2=O)cc1` (stereo not given) the inhibition was 1.43%.
`CCc1ccc(NC(=O)c2cnn(-c3ccccc3)c2C)cc1` showed an inhibition of 1.29%.
`COc1ccc(-n2c(Cc3cccs3)nnc2SCC(=O)Nc2ccc3c(c2)OCCO3)cc1` showed an inhibition of -1.02%.
In the case of `COc1ccc(-c2cc(C(=O)NC3CCCC3)no2)cc1OC`, the inhibition is reported as 9.4%.
`O=[N+]([O-])c1cccc(-c2nnc(CNC3CC3)o2)c1` gave an inhibition of 1.99%.
`CC(C)c1ccc(OCC(=O)N2CCCCCC2)c(Br)c1` gave an inhibition of 4.07%.
In the case of `Cc1ccc(NC(=O)C2CC(=O)Nc3nncn32)cc1` (stereo not given), the inhibition is reported as -5.26%.
`Cc1c(Cl)cccc1S(=O)(=O)Nc1ccnn1C` showed an inhibition of -14.5%.
`O=C(Nc1nc(-c2nc3ccccc3s2)cs1)C1CC1` gave an inhibition of 7.59%.
Work on `O=C(CCSc1ccccc1)Nc1nccs1` yielded an inhibition of 3.44%.
In the case of `O=C(CN1C(=O)CCC1=O)Nc1nc(-c2ccccn2)cs1`, the inhibition is reported as 2.51%.
In the case of `c1ccc(-c2csc(Nc3cccnc3)n2)nc1`, the inhibition is reported as 10.1%.
Work on `c1ccc(Nc2nc(-c3ccncc3)cs2)cc1` yielded an inhibition of 5.87%.
`O=C(CCS(=O)(=O)c1ccccc1)Nc1nc(-c2ccccn2)cs1` showed an inhibition of 73.5%.
In the case of `O=C(Nc1ccccn1)C12CC3CC(C1)CC(C(=O)Nc1ccccn1)(C3)C2`, the inhibition is reported as -2.92%.
`O=C(Nc1nccs1)C12CC3CC(C1)CC(C(=O)Nc1nccs1)(C3)C2` gave an inhibition of 1.25%.
Work on `O=c1[nH]c(N2CCOCC2)nc2ncn(Cc3ccccc3)c12` yielded an inhibition of -3.03%.
Work on `COc1ccc(NS(=O)(=O)c2ccc(Cl)c(C(=O)O)c2)cc1S(=O)(=O)N1CCCCC1` yielded an inhibition of -7.19%.
For `O=c1[nH]c(N2CCc3ccccc3C2)nc2c1CCC2`, the inhibition was -0.21%.
In the case of `CCOC(=O)N1CCN(c2ccc([N+](=O)[O-])cc2F)CC1C` (stereo not given), the inhibition is reported as 9.74%.
In the case of `CCCCn1c(CNC(C)=O)nc2ccccc21`, the inhibition is reported as 1.64%.
For `COC(=O)c1[nH]c2cc(C)ccc2c1NC(=O)CN1CCN(c2ccccc2OC)CC1`, the inhibition was 45%.
`CCC(C)NC(=S)Nc1ccc(F)cc1` (stereo not given) showed an inhibition of 0.18%.
Work on `CCc1nnc(NC(=O)C(NC(=O)c2ccccc2Cl)C(C)C)s1` (stereo not given) yielded an inhibition of 3.06%.
`Cc1csc(NC(=O)C(NC(=O)c2ccccc2F)C(C)C)n1` (stereo not given) showed an inhibition of 5.45%.
`CCOC(=O)c1sc(=NC(=O)/C=C/c2ccccc2)n(C)c1C` gave an inhibition of -0.27%.
`COc1ccc(/C(N)=N/OC(=O)c2ccc3c(c2)OCO3)cc1` showed an inhibition of 3.21%.
Work on `O=[N+]([O-])c1cccc(Cl)c1CSc1ccccn1` yielded an inhibition of 0.94%.
For `O=C(CCCn1cnc([N+](=O)[O-])n1)Nc1cccc(Cl)c1Cl`, the inhibition was 1.24%.
Work on `O=[N+]([O-])c1ncn(Cc2ccccc2Cl)n1` yielded an inhibition of 3.07%.
With `O=C(COC(=O)/C=C/c1ccccc1)Nc1cc(C(F)(F)F)ccc1N1CCOCC1` the inhibition was -0.9%.
Molecule `CC(C)N(Cc1cn(C)nc1-c1cccc(Cl)c1)Cc1nccn1C` has an inhibition of 7.78%.
Work on `CN1CCC(=NNC(=O)COc2ccc(Cl)cc2)CC1` yielded an inhibition of 2.45%.
With `COc1ccccc1OCC(=O)NNc1c2ccccc2nc2ccccc12` the inhibition was -2.19%.
In the case of `Nc1ccc2oc3ccc(N)cc3c(=O)c2c1`, the inhibition is reported as 3.5%.
With `O=[N+]([O-])c1ccc2c(c1)oc1ccccc12` the inhibition was -1.07%.
`Cc1cc(NC(=O)c2ccc3c(c2)C(=O)N(CC(C)C)C3=O)no1` showed an inhibition of 1.19%.
Work on `COc1ccc(-c2noc(CSc3nnc(CCc4ccccc4)n3-c3ccccc3)n2)cc1OC` yielded an inhibition of 6.96%.
`CCOc1ccccc1CNc1ccc(O)cc1` showed an inhibition of -6.88%.
`Fc1cccc(COc2ccccc2CNc2ccccc2)c1` gave an inhibition of 15.2%.
`COc1ccc(-n2nnnc2SCC(=O)Nc2nc3c(s2)CCCC3)cc1` showed an inhibition of -4.11%.
`COc1ccc(C(=O)NCCN2C(=O)S/C(=C\c3cccnc3)C2=O)c(OC)c1OC` gave an inhibition of 8.22%.
`Cc1n[nH]c(C)c1CCCOc1ccccc1` gave an inhibition of -17.6%.
`Cc1ccccc1OCCCc1c(C)n[nH]c1C` showed an inhibition of 33%.
Molecule `Cc1cccc(OCCCc2c(C)n[nH]c2C)c1` has an inhibition of 1.52%.
For `Cc1cccc(C)c1OCCCCc1c(C)n[nH]c1C`, the inhibition was 78.5%.
For `Cc1n[nH]c(C)c1CCCCOc1ccccc1`, the inhibition was -2.76%.
With `Cc1n[nH]c(C)c1CCOc1ccc(C(C)C)cc1` the inhibition was -3.37%.
`Cc1nc(NC(=O)COC(=O)c2ccc(S(=O)(=O)N3CCc4ccccc4C3)cc2)c(Cl)cc1Cl` showed an inhibition of -3.47%.
